Compounds with a hit are over-represented: about 22% of the library has one in this group of screens.
CYP2C19 inhib: blockers of cytochrome P450 2C19 activity – biochemical, luminescence, ADME assay, primary screen. inhibition, % at 5 µM. AID 778, 2007. 96,000 tested, 21% active. P33261. CYP2C19 Supersomes, luciferin-H EGE luminescence, 30 min;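 active means CYP2C19 inhibition above a set limit at 5 µM in the primary screen, cut at about 50% in these data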;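 further: plate controls were negative control wells for no effect and 2.5 mM tranylcypromine positive control for full effect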
Target sequence (P33261 whole entry, looked up): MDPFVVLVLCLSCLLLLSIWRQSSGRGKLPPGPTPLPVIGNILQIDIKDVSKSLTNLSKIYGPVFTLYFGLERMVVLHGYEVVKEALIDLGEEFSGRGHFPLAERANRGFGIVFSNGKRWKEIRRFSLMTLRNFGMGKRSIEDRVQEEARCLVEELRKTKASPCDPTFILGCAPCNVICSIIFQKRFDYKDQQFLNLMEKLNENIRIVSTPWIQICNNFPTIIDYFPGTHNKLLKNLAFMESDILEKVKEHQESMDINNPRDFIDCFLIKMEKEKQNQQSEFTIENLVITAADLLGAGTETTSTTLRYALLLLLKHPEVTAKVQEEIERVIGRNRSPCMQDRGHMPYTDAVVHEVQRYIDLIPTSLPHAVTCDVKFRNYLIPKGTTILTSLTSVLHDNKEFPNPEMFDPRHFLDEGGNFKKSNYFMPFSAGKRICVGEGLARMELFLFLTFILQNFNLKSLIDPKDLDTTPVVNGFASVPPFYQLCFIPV
CYP2C9 inhib: blockers of cytochrome P450 2C9 activity – biochemical, luminescence, ADME assay, primary screen; CYP2C9 Supersomes, luciferin-H conversion; P11712; inhibition, % at 5 µM; 96,000 tested, 20% active;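 active means blocking of liver enzyme CYP2C9 beyond about 50% at 5 µM, limit read from the data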
CYP2C19 act: human CYP2C19 activators, primary screen, biochemical, luminescence. recombinant CYP2C19, luciferin-H EGE luminescence; hits give high values; 0 = fully inhibited enzyme, 1 = untreated enzyme. activation factor at 5 µM. 96,000 tested, under 10 active. AID 1025, 2008;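 active means activation factor of at least 2 at 5 µM in the primary screen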;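 further: 0 = wells with 2.5 mM tranylcypromine and 1 = vehicle-only wells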
F-actin modifier: modifiers of F-actin cytoskeleton organization, primary screen, imaging, HUVEC, phalloidin staining, high-content imaging. AID 836, 2007. 91,000 tested, 0.18% active. HUVEC TNFa F-actin phalloidin imaging. inhibition, % at 2 µM;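 active means inhibition above the batch mean plus 3 SD and confirmed as a hit by visual image inspection, cut at about 30% in these data, passing the limit was not always enough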
CYP2C9 act: human CYP2C9 activators, primary screen, biochemical, luminescence. Cytochrome P450 2C9 (Homo sapiens), P11712. recombinant CYP2C9, luciferin-H conversion; hits give high values; factor 1 = untreated enzyme, 0 = blocked. activation factor at 5 µM. 96,000 tested, 1.4% active;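 active means activation factor of 2 or more for CYP2C9 at a 5 µM dose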;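 further: 0 = sulfaphenazole-blocked wells and 1 = vehicle-only wells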
E-sel TNF inh: E-selectin induction blockers in HUVEC – imaging, immunofluorescence, high content, primary screen. HUVEC TNFa-induced E-selectin immunofluorescence. inhibition, % at 2 µM. 120,000 tested, 0.71% active. AID 1246, 2008;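 active means inhibition above the batch mean plus 3 SD, and confirmed as a hit on visual image review, cut at about 43% in these data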;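 further: 0% = TNF-stimulated DMSO wells and 100% = unstimulated control wells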
Starred values were filed as active, the others as inactive; ? = inconclusive; · = not tested or not shown.

SMILES | CYP2C19 inhib | CYP2C9 inhib | CYP2C19 act | F-actin modifier | CYP2C9 act | E-sel TNF inh
CCOC(=O)C1=C(CP(=O)(c2ccccc2)c2ccccc2)NC(=O)NC1c1ccc(Cl)cc1 (stereo not drawn) | · | · | · | · | · | 20
COC(=O)c1cccc(NC(=O)c2cccs2)c1C | 52* | 8 | 0.5 | · | 0.9 | 14
CCOC(=O)c1cccc(NC(=O)CSc2nc3ccccc3c(=O)n2CCOC)c1 | 27 | 64* | 0.7 | · | 0.4 | ·
CC(NC(=O)c1ccccc1)C(c1cccs1)N1CCOCC1 (stereo not drawn) | 57* | 45 | 0.4 | -8 | 0.6 | 26
O=C(O)c1ccc(Cl)c(S(=O)(=O)NC(Cc2ccccc2)C(=O)O)c1 (stereo not drawn) | · | · | · | · | · | 36
COc1cccc(NC(=O)CSc2nnc(-c3cc(C)n(-c4ccccc4)c3C)o2)c1 | 50 | 78* | 0.5 | 3 | 0.2 | -42
CC(C)N(Cc1ccccc1)C(=S)NCc1ccccc1 | · | · | · | · | · | 34
COc1ccc(CSCC(=O)Nc2ccc(S(=O)(=O)N3CCCCCC3)cc2)cc1 | · | · | · | · | · | 1
COc1cc(Cl)c(C)cc1NC(=O)CSc1ccc(C)cc1 | 9 | 11 | 0.9 | -9 | 0.9 | 0
CN(/C=C/C(=O)C(F)(F)C(F)(F)F)Cc1ccccc1 | 62* | 10 | 0.4 | 1 | 0.9 | 21
Cc1cc(Cl)c(S(=O)(=O)N2CCCCCC2)cc1OCC(N)=O | 12 | -87 | 0.9 | 45 | 1.9 | -4
COc1ccc(N(CC(=O)Nc2ccccc2C(=O)NCc2ccco2)S(C)(=O)=O)cc1 | 36 | 84* | 0.6 | 13 | 0.2 | -20
O=C(c1c(F)c(F)c(F)c(F)c1F)N1CCN(c2cccc(C(F)(F)F)c2)CC1 | 29 | 35 | 0.7 | 12 | 0.7 | 4
COc1ccc(-c2[nH]ncc2/C=C(\C#N)C(=O)NC2CC2)cc1 | 54* | 52* | 0.5 | -1 | 0.5 | 14
Cc1ccc(-n2c3c(cc(C(=O)Nc4cccc(C)n4)c2=O)C(=O)CCC3)cc1 | -9 | -10 | 1.1 | · | 1.1 | ·
CC(=O)Nc1ccc(S(=O)(=O)NCc2cn3c(C)csc3n2)cc1 | · | · | · | -21 | · | -24
COc1ccccc1C(OC(=O)c1cccs1)C(=O)NCC1CCCO1 (stereo not drawn) | 42 | 20 | 0.6 | 23 | 0.8 | 14
O=C(C1CCN(S(=O)(=O)c2cccc3nsnc23)CC1)N1CCc2ccccc2C1 | 27 | -95 | 0.7 | 4 | 1.9 | ·
CCC(=O)c1ccccc1OCCN1C(=O)NC(C)(C)C1=O | 75* | 67* | 0.3 | -1 | 0.3 | -24
Cc1ccccc1Cn1c(CN2CCN(c3ccc(F)cc3)CC2)nc2c1c(=O)n(C)c(=O)n2C | · | · | · | · | · | -38
Cc1cc(C(=O)CN2C(=O)c3ccccc3S2(=O)=O)c(C)n1-c1ccccc1 | 79* | 66* | 0.2 | 30 | 0.3 | ·
CCCC/S(CC1CC1(Cl)Cl)=N\S(=O)(=O)c1ccc(C)cc1 (stereo not drawn) | -2 | 6 | 1 | -7 | 0.9 | 17
COc1ccc(N(CC(=O)NCc2cccs2)S(=O)(=O)c2c(C)nn(C)c2C)cc1 | 72* | 32 | 0.3 | -7 | 0.7 | ·
COC(=O)c1cc(=O)nc2sc3ccccc3n12 | 2 | 81* | 1 | -17 | 0.2 | -1
Cc1csc(NC(=O)CSc2nnc(Cn3c(=O)sc4ccccc43)n2-c2ccccc2)n1 | -12 | 61* | 1.1 | -11 | 0.4 | ·
SMILES | CYP2C19 inhib | CYP2C9 inhib | CYP2C19 act | F-actin modifier | CYP2C9 act | E-sel TNF inh
O=C(NCCc1nc2ccccc2[nH]1)c1ccc(F)cc1 | 88* | 51* | 0.1 | 2 | 0.5 | -4
CC(C)COP(=O)(c1ccc(N(C)C)cc1)C(O)c1ccncc1 (stereo not drawn) | 72* | 58* | 0.3 | -11 | 0.4 | 2
COc1ccc(CSCC(=O)N/N=C/c2ccc(OCC(=O)NCc3ccco3)cc2)cc1 | 58* | 70* | 0.4 | 5 | 0.3 | -48
c1ccc2c(c1)nc1n2CCN1CCNC1CCCCC1 | -5 | -2 | 1.1 | 0 | 1 | 15
CCOc1ccc(C2=C(C=Nc3c(C)n(C)n(-c4ccccc4)c3=O)C(c3ccc(F)cc3)c3ccccc3O2)cc1 (stereo not drawn) | 18 | 58* | 0.8 | 1 | 0.4 | 2
CCOc1cc(/C=N/O)cc(Br)c1OCC(=O)NCc1ccccc1 | · | · | · | · | · | 2
COc1ccc(OCc2nc3ccccc3[nH]2)cc1 | 49 | 24 | 0.5 | -16 | 0.8 | ·
CC1C(c2ccccc2)C(C#N)(C#N)C2(C#N)C(=O)NC1(N)C2C (stereo not drawn) | 98* | 34 | 0 | ? | 0.7 | -11
COc1cc(/C=C2/C(=N)N3C=CSC3=NC2=O)ccc1OCCOc1ccc(NC(C)=O)cc1 | · | · | · | · | · | -12
CCOC(=O)c1nnn(CC(=O)N2N=C(c3ccc(Cl)cc3)CC2c2ccccc2)c1C(=O)OCC (stereo not drawn) | · | · | · | 4 | · | -20
CN(C(=O)CCN1C(=O)c2ccccc2C1=O)C1CCCCC1 | 98* | -38 | 0 | 9 | 1.4 | 18
CCN(CC)C(=O)Cn1c(=O)n(-c2ccc(CC(=O)NCc3ccccc3)cc2)c(=O)c2sccc21 | · | · | · | · | · | -13
NC(=O)[C@@H]1CCCNc2c(I)cc([N+](=O)[O-])cc2C(=O)N[C@@H](CCCN=C(N)N)C(=O)N[C@@H](CCCN=C(N)N)C(=O)N1 | · | · | · | · | · | -23
O=[N+]([O-])c1ccccc1/C=C/C=N/n1c(-c2ccc(Cl)cc2)n[nH]c1=S | 8 | 58* | 0.9 | 4 | 0.4 | 23
COC(=O)c1sccc1-n1cccc1C(=O)C(=O)N1CCCC1 | 33 | -4 | 0.7 | -17 | 1 | -12
C#CCn1c(S(=O)(=O)Cc2ccc(F)cc2)nc(-c2ccccc2)c1-c1ccccc1 | 98* | 92* | 0 | 8 | 0.1 | ·
O=C(Nc1ccc2c(c1)OCO2)C1CCCCN1S(=O)(=O)c1ccccc1 (stereo not drawn) | 98* | 64* | 0 | 4 | 0.4 | 16
CN(CC(=O)Nn1cnnc1)S(=O)(=O)c1ccccc1 | 73* | 26 | 0.3 | -4 | 0.7 | 4
CC(C)COCC1CC2(CC(C)C(=O)CC2=O)C(=O)O1 (stereo not drawn) | 8 | 21 | 0.9 | 23 | 0.8 | 21
CCN(c1ccccc1)S(=O)(=O)c1ccc(OC)c(OC)c1 | 56* | -11 | 0.4 | 1 | 1.1 | ·
CCC(=O)Nc1ccc(S(=O)(=O)N2CCc3ccccc3C2)cc1 | 86* | -76 | 0.1 | -12 | 1.8 | ·
CCn1c(SCC(=O)Nc2ccccc2C(=O)OC)nc2c1c(=O)n(C)c(=O)n2C | 32 | 42 | 0.7 | · | 0.6 | ·
COC(=O)c1ccc(S(=O)(=O)N2CCCCC2)o1 | 23 | 5 | 0.8 | 6 | 1 | ·
COC(=O)c1ccccc1S(=O)(=O)Nc1ccc2cn[nH]c2c1 | 89* | 80* | 0.1 | 15 | 0.2 | 1
CC(=O)c1ccccc1Oc1nc(CN2CCOCC2)nc2scc(-c3cccs3)c12 | 85* | 72* | 0.1 | · | 0.3 | 8
